The subject of the assay is UCD52 (cells of a triple-negative basal-like breast cancer xenograft). As to the kind of experiment: cell viability of combination (% of vehicle); higher = less cytotoxic. To be noted: 1 µM; 72 h; partner dose: 10 nM. As to the method:
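PDX cells were treated for 72 h with each drug at 1 µM plus carfilzomib (10 nM; 100 nM for WHIM2). Luciferase viability is expressed as percent of vehicle.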
For the compound `CCCCc1oc2ccccc2c1C(=O)c1cc(I)c(OCCN(CC)CC)c(I)c1.Cl` [Amiodarone HCl] + CC(C)C[C@H](NC(=O)[C@H](CCc1ccccc1)NC(=O)CN1CCOCC1)C(=O)N[C@@H](Cc1ccccc1)C(=O)N[C@@H](CC(C)C)C(=O)[C@@]1(C)CO1 [Carfilzomib], the “cell viability of combination” value turned out to be 63.7.

As for `[O-]n1ccccc1=S.[O-]n1ccccc1=S.[Zn+2]` [Zinc Pyrithione] + CC(C)C[C@H](NC(=O)[C@H](CCc1ccccc1)NC(=O)CN1CCOCC1)C(=O)N[C@@H](Cc1ccccc1)C(=O)N[C@@H](CC(C)C)C(=O)[C@@]1(C)CO1 [Carfilzomib], the “cell viability of combination” value was 42.8. For `Cc1cc(Nc2ncc(Cl)c(Nc3ccccc3S(=O)(=O)C(C)C)n2)c(OC(C)C)cc1C1CCNCC1` + CC(C)C[C@H](NC(=O)[C@H](CCc1ccccc1)NC(=O)CN1CCOCC1)C(=O)N[C@@H](Cc1ccccc1)C(=O)N[C@@H](CC(C)C)C(=O)[C@@]1(C)CO1 [Carfilzomib] the value was 31.4; for `COc1cc2ncnc(Nc3ccc(F)c(Cl)c3)c2cc1NC(=O)C=CCN1CCCCC1` + CC(C)C[C@H](NC(=O)[C@H](CCc1ccccc1)NC(=O)CN1CCOCC1)C(=O)N[C@@H](Cc1ccccc1)C(=O)N[C@@H](CC(C)C)C(=O)[C@@]1(C)CO1 [Carfilzomib], 34.1. For `CN1CCN(c2ccc(C(=O)/N=c3\[nH][nH]c4ccc(Cc5cc(F)cc(F)c5)cc34)c(NC3CCOCC3)c2)CC1` [Entrectinib] + CC(C)C[C@H](NC(=O)[C@H](CCc1ccccc1)NC(=O)CN1CCOCC1)C(=O)N[C@@H](Cc1ccccc1)C(=O)N[C@@H](CC(C)C)C(=O)[C@@]1(C)CO1 [Carfilzomib] the value was 45.

(Values after the supplement of paper PMC6992640.)
